Results filed as inconclusive are left out. The source made the active and inactive calls. Unless noted, calls follow the shape of the dose curve; as a rule, active = well fitted curve in the direction sought with a large enough effect in the repeat runs; inconclusive = weak or mixed curves; inactive = no such curve, though single readings can be large; an effect the other way counts as inactive or inconclusive.
Assays:
[1] = qHTS assay to identify small molecule agonists of the vitamin D receptor (VDR) signaling pathway - cell viability counter screen (AID 743224); details: VDR-bla HEK293T viability, CellTiter-Glo luminescence, 16 h; series mostly up to 62.6 µM; also: % is scaled to controls: 0 for no effect and ±100 for the full control effect; nearly all actives have a fitted effect of over 50% in size
Summary of the method: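 Cytotoxicity counter screen: VDR-bla cells, 16 h compound exposure at 37C, 5% CO2; CellTiter-Glo luminescence, 30 min RT, same wells as bla read.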

[2] = qHTS assay to identify small molecule antagonists of the vitamin D receptor (VDR) signaling pathway - cell viability counter screen (AID 743225); details: VDR-bla HEK293T viability, CellTiter-Glo luminescence, 16 h; series mostly up to 61 µM; also: % is scaled to controls: 0 for no effect and ±100 for the full control effect; nearly all actives have a fitted effect of over 50% in size
Summary of the method: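 In this counter screen, VDR-bla HEK 293T cells receive test compound plus 3 nM final calcitriol for 16 h at 37C. Room-temperature steps of 2 h with the beta-lactamase substrate, then 30 min with CellTiter-Glo, precede the luminescence read.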

[3] = qHTS assay to identify small molecule agonists of the NFkB signaling pathway - cell viability counter screen (AID 1159515; calls by dose curve; also: % is scaled to controls: 0 for no effect and ±100 for the full control effect; nearly all actives have a fitted effect of over 55% in size); details: NFkB-bla ME-180 viability, CellTiter-Glo luminescence, 5 h; series mostly up to 61 µM
Summary of the method: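 ME-180 NFkB-bla cells, 2,000/well; overnight attach; compound 5 hr, 37 C/5% CO2; LiveBLAzer substrate 1.5 hr RT; then CellTiter-Glo in same wells, 30 min RT, luminescence read.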

[4] = qHTS assay to identify small molecule agonists of the endoplasmic reticulum stress response signaling pathway (AID 1159516; active = well fitted activation curve with a large enough effect in the signal ratio in the repeat runs, not every such curve was filed as active; the % refers to the signal ratio; also: potency is read from the fitted curve at half-maximal effect); details: ESRE-bla HeLa, ER stress beta-lactamase reporter, 5 h; series mostly up to 61 µM
Summary of the method: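 HeLa ESRE-bla reporter line; cpd 5 h, 37 C/5% CO2; LiveBLAzer B/G FRET substrate 2 h RT; ex 405, em 460/530 nm.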

[5] = qHTS assay to identify small molecule agonists of the endoplasmic reticulum stress response signaling pathway - cell viability counter screen (AID 1159517; calls by dose curve;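 also: HeLa cells carrying an ER stress response element beta-lactamase reporter; % is scaled to controls: 0 for no effect and ±100 for the full control effect; nearly all actives have a fitted effect of over 50% in size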); details: ESRE-bla HeLa viability, CellTiter-Glo luminescence, 5 h; series mostly up to 61 µM
Summary of the method: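 After overnight attachment, ESRE-bla HeLa cells were treated with Tox21 library compounds for 5 hr. CellTiter-Glo luminescence, read 30 min post-addition at room temperature, reported viability.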

[6] = qHTS assay to identify small molecule antagonists of the retinoid-related orphan receptor gamma (ROR-gamma) signaling pathway - cell viability counter screen (AID 1159520); details: Tet-on RORgamma CHO cells viability, ATP luminescence, 16 h; series mostly up to 92.4 µM; also: nearly all actives have a fitted effect of over 50% in size; also: potency is read from the fitted curve at half-maximal effect
Summary of the method: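 Cytotoxicity was read from cellular ATP (CellTiter-Glo luminescence) after 16 hr at 37 C with 1 uM doxycycline induction. The inducer was added 2 hr after compound transfer to Tet-on ROR gamma CHO cells.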

[7] = target: Nuclear receptor ROR-gamma (Homo sapiens) (UniProt P51449); assay: qHTS assay to identify small molecule antagonists of the retinoid-related orphan receptor gamma (ROR-gamma) signaling pathway (AID 1159521; also: nearly all actives have a fitted effect of over 50% in size; also: potency is read from the fitted curve at half-maximal effect); details: Tet-on RORgamma CHO cells, RORE-luciferase, 16 h; series mostly up to 92.4 µM
Summary of the method: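 Screening format: cell-based luciferase reporter in CHO cells with doxycycline-inducible RORγ. Compound pre-exposure lasts 2 h, doxycycline is 1 uM final, induction runs 16 h at 37 C, and ONE-Glo luminescence is read.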

[8] = qHTS assay to identify small molecule agonists of the AP-1 signaling pathway - cell viability counter screen (AID 1159525; calls by dose curve; also: nearly all actives have a fitted effect of over 55% in size); details: ME-180 (cervical carcinoma) AP-1-bla cells viability, ATP luminescence, 5 h; series mostly up to 76.8 µM
Summary of the method: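 Intracellular ATP by Cell Titer Glo luminescence (30 min, RT) in the same ME-180 AP-1-bla wells after the 5 h compound exposure at 37 °C. Normalised to tetra n-octyl ammonium bromide and DMSO controls.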

[9] = target: Retinoic acid receptor RXR-alpha (Homo sapiens) (UniProt P19793); assay: qHTS assay to identify small molecule agonists of the RXR signaling pathway (AID 1159527; calls by dose curve; also: % is scaled to controls: 0 for no effect and ±100 for the full control effect; nearly all actives have a fitted effect of over 35% in size); details: HEK293T RXRa-UAS-bla, beta-lactamase ratio, 16 h; series mostly up to 76.8 µM
Sequence of Retinoic acid receptor RXR-alpha (Homo sapiens) (P19793 whole entry, looked up): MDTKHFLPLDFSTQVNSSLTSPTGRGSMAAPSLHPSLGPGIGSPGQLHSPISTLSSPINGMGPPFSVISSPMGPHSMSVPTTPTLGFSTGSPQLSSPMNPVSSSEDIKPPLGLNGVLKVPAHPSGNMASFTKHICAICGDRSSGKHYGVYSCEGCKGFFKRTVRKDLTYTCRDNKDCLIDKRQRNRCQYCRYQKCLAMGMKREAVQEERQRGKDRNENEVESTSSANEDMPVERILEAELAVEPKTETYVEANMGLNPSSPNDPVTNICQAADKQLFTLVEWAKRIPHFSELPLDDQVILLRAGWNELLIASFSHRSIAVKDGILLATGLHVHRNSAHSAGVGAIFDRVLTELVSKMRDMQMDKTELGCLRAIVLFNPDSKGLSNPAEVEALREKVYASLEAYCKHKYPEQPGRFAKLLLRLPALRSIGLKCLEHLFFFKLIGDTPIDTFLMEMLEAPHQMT
Summary of the method: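 Fluorescence ratio readout (460 vs 530 nm) from GeneBLAzer RXR-alpha HEK 293T cells after 16 hr compound treatment; cells seeded 5 hr beforehand in low-serum, charcoal-stripped medium.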

[10] = qHTS assay to identify small molecule antagonists of the retinoid acid receptor (RAR) signaling pathway - cell viability counter screen (AID 1159551); details: C3RL4 cells viability, ATP luminescence (CellTiter-Glo), 6 h; series mostly up to 92.4 µM; also: % is scaled to controls: 0 for no effect and ±100 for the full control effect; nearly all actives have a fitted effect of over 35% in size
Summary of the method: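 C3RL4 RARE-luciferase line; cpds + retinol 1 uM final, 6 h, 37 C/5% CO2; CellTiter-Glo ATP luminescence, 30 min RT.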

[11] = qHTS assay to identify small molecule agonists of the RXR signaling pathway - cell viability counter screen (AID 1159529); details: RXR-alpha-bla HEK293T viability, CellTiter-Glo, 16 h; series mostly up to 76.8 µM
Summary of the method: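 Viability read-out for the RXR-alpha agonist qHTS: luminescent CellTiter-Glo signal after 30 min at RT. HEK 293T bla reporter cells, 2% charcoal-stripped FBS, 16 hr compound incubation; tetraoctyl ammonium bromide as cytotoxic control.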

[12] = qHTS assay to identify small molecule antagonists of the retinoic acid receptor (RAR) signaling pathway (AID 1159552; also: nearly all actives have a fitted effect of over 50% in size; also: potency is read from the fitted curve at half-maximal effect); details: C3RL4 RARE luciferase reporter, retinol-stimulated, 6 h; series mostly up to 92.4 µM
Summary of the method: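 Using a RARE-driven luciferase construct in C3RL4 cells, retinol at 1 uM final provided the agonist stimulus while compounds were co-applied. After 6 hours at 37 C, luminescence was recorded to flag inhibitors of retinol signaling.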

[13] = qHTS assay to identify small molecule agonists of the retinoic acid receptor (RAR) signaling pathway (AID 1159553); details: C3RL4 RARE luciferase reporter, agonist, 6 h; series mostly up to 73.3 µM; also: % is scaled to controls: 0 for no effect and ±100 for the full control effect
Summary of the method: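 RARE-luc C3RL4 cells; overnight attachment 37 C/5% CO2; compound (DMSO) 6 hr; luciferase reagent, 30 min RT; luminescence read-out.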

[14] = qHTS assay to identify small molecule antagonists of the estrogen related receptor (ERR) signaling pathway from Tox21 library - cell viability counter screen (AID 1224834); details: ERR reporter cells viability, CellTiter-Fluor, 17.5 h; series mostly up to 92.4 µM; also: nearly all actives have a fitted effect of over 30% in size; also: potency is read from the fitted curve at half-maximal effect
Summary of the method: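 Multiplexed viability counter screen in ERR cells: 17.5 h compound exposure at 37 C, CellTiter-Fluor added, 30 min at 37 C/5% CO2, fluorescence read.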

[15] = qHTS assay to identify small molecule agonists of the estrogen related receptor (ERR) signaling pathway (AID 1224820); details: ERR reporter cell line, luciferase agonist mode; series mostly up to 46.1 µM; also: % is scaled to controls: 0 for no effect and ±100 for the full control effect
Summary of the method: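 Following a 6 h settling period, 2,000 ERR cells per well receive DMSO-dissolved compounds by pin tool and incubate 18 h at 37 C; agonist activity is scored from One-Glo luminescence read 30 min post-addition.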

[16] = system: estrogen-related receptor alpha (ERRalpha) with PGC-1alpha coactivator, human; assay: qHTS assay to identify small molecule antagonists of the estrogen related receptor signaling pathway with the pleiotropic PPARgamma coactivator (PGC) (AID 1224821; calls by dose curve); details: ERR/PGC reporter cell line, luciferase, antagonist mode; series mostly up to 46.1 µM
Summary of the method: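 Screening used NTP's PGC/ERR cells, dosed via pin tool with compound in DMSO alongside positive and negative controls. After 18 h at 37 C, One-Glo reagent sat 30 min at room temperature before luminescence detection.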

[17] = qHTS assay to identify small molecule antagonists of the estrogen related receptor signaling pathway with the pleiotropic PPARgamma coactivator (PGC) cell viability counter screen (AID 1224822; also: % is scaled to controls: 0 for no effect and ±100 for the full control effect); details: ERR/PGC reporter cell line viability counter screen; series mostly up to 46.1 µM
Summary of the method: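 Fluorescence read-out of CellTiter-Fluor after 30 min at 37 C; PGC/ERR cells, 2,000 per well, had been exposed to DMSO-dissolved compounds for 17.5 h following a 6 h pre-incubation.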

[18] = qHTS assay to identify small molecule agonists of the estrogen related receptor signaling pathway with the pleiotropic PPARgamma coactivator (PGC) (AID 1224823); details: ERR/PGC reporter cell line, luciferase agonist mode; series mostly up to 46.1 µM; also: % is scaled to controls: 0 for no effect and ±100 for the full control effect
Summary of the method: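 In this quantitative high-throughput screen, an 18 h, 37 C treatment of PGC/ERR cells with compounds in DMSO preceded a One-Glo luminescence read taken after 30 min at room temperature.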

CN(C)CCCOc1nn(Cc2ccccc2)c2ccccc12
inactive: Potency [1] | Potency [2] | Potency [3] | Potency [4] | outcome [5] | Potency [6] | Potency [7] | Potency [8] | Potency [9] | Potency [10]

C=CC(C)(CCC=C(C)C)OC(=O)c1ccccc1 (configuration not stated)
inactive: Potency [1] | Potency [3] | Potency [4] | outcome [5] | Potency [6] | Potency [7] | Potency [8] | Potency [11] | Potency [10] | Potency [12] | Potency [13]

O=[N+]([O-])c1cc[n+]([O-])cc1
inactive: Potency [2] | Potency [3] | Potency [4] | outcome [5] | Potency [6] | Potency [8] | Potency [11] | Potency [10] | Potency [12] | Potency [13] | Potency [14]
active: Potency [7] 9.69 µM

CC[C@]12CCCN3CCc4c(n(c5ccccc45)C(=O)C1)[C@@H]32
inactive: Potency [1] | Potency [2] | Potency [3] | Potency [4] | outcome [5] | Potency [6] | Potency [7] | Potency [8] | Potency [9] | Potency [10] | Potency [13]

CCCOc1ccc2nc(NC(=O)OC)[nH]c2c1
inactive: Potency [1] | Potency [2] | Potency [3] | Potency [4] | outcome [5] | Potency [6] | Potency [7] | Potency [8] | Potency [11] | Potency [12] | Potency [13]

C=CC(=O)OCC(C)OCC(C)OCC(C)OC(=O)C=C (configuration not stated)
active: Potency [6] 21.7 µM | Potency [7] 30.6 µM | Potency [12] 61.1 µM | Potency [14] 61.1 µM
inactive: Potency [3] | Potency [4] | outcome [5] | Potency [8] | Potency [11]

NCCCN(CCO)CCO
inactive: Potency [1] | Potency [2] | Potency [3] | Potency [4] | outcome [5] | Potency [6] | Potency [7] | Potency [8] | Potency [9] | Potency [11] | Potency [12] | Potency [13] | Potency [14]

CCc1nn(C2CCCCC2)c2cc(C3(C#N)CCC(C(=O)O)CC3)ccc12 (configuration not stated)
active: Potency [4] 1.55 µM | Potency [7] 27.3 µM
inactive: Potency [1] | Potency [2] | Potency [3] | outcome [5] | Potency [6] | Potency [8] | Potency [9] | Potency [11] | Potency [13]

CCCCCCCCCCCCCCCCCBr
inactive: Potency [1] | Potency [2] | Potency [3] | Potency [4] | outcome [5] | activity, negative = cytotoxicity [6] 2.1% [at 19 µM] | activity change, negative = inhibition [7] 24.8% [at 19 µM] | viability change, negative = cytotoxic [8] 0.953% [at 15.8 µM] | activation [9] -0.344% [at 15.8 µM] | activity change, negative = cytotoxicity [11] -2.08% [at 15.8 µM] | activity change, negative = cytotoxicity [10] 0.698% [at 19 µM] | viability change, negative = cytotoxic [14] -2.8% [at 19 µM]

O=C(O)Cc1sc(-c2ccccc2)nc1-c1ccc(Cl)cc1
inactive: Potency [1] | Potency [2] | Potency [3] | Potency [4] | outcome [5] | Potency [6] | Potency [7] | Potency [8] | Potency [10] | Potency [12] | Potency [13] | Potency [14]

Cc1occc1S
inactive: Potency [1] | Potency [2] | Potency [3] | Potency [4] | outcome [5] | Potency [6] | Potency [7] | Potency [8] | Potency [11] | Potency [10] | Potency [14]

CC(C)c1cccc(C(C)C)c1NC(=O)NS(=O)(=O)c1cc(C(C)(C)O)co1
inactive: Potency [1] | Potency [2] | Potency [3] | Potency [4] | outcome [5] | Potency [6] | Potency [7] | Potency [8] | Potency [11] | Potency [10] | Potency [12]

CN(C(=O)CCCOc1ccc2[nH]c(=O)ccc2c1)C1CCCCC1
inactive: Potency [1] | Potency [2] | Potency [3] | Potency [4] | outcome [5] | Potency [6] | Potency [7] | Potency [8] | Potency [9] | Potency [11] | Potency [10] | Potency [13] | outcome [15] | outcome [16] | outcome [17] | outcome [18] | Potency [14]

O=S1(=O)c2cccc3cccc(c23)N1CCCN1CCN(c2ccc(F)cc2)CC1
inactive: Potency [1] | Potency [2] | Potency [3] | Potency [4] | outcome [5] | Potency [6] | Potency [7] | Potency [8] | Potency [11] | Potency [10] | Potency [12] | Potency [14]

CC(=O)SCc1ccco1
inactive: Potency [1] | Potency [2] | Potency [3] | Potency [4] | outcome [5] | Potency [6] | Potency [7] | Potency [8] | Potency [9] | Potency [11] | Potency [10] | Potency [14]

Cc1cc(CC(=O)O)c(C)n1-c1ccc(Cl)cc1
inactive: Potency [1] | Potency [2] | Potency [3] | Potency [4] | outcome [5] | Potency [6] | Potency [7] | Potency [8] | Potency [10] | Potency [12] | Potency [13]

CCCCc1cc2ccccc2c(OCCN(C)C)n1
inactive: Potency [1] | Potency [2] | Potency [3] | Potency [4] | outcome [5] | Potency [6] | Potency [7] | Potency [8] | Potency [9] | Potency [10] | Potency [13] | Potency [14]

S=C(S)NCCNC(=S)S
inactive: Potency [1] | Potency [3] | Potency [4] | outcome [5] | Potency [6] | Potency [7] | Potency [8] | Potency [9] | Potency [11] | Potency [10] | Potency [14]

Cc1ccc(O)c([C@H](CCN(C(C)C)C(C)C)c2ccccc2)c1
inactive: Potency [3] | Potency [4] | outcome [5] | Potency [6] | Potency [7] | Potency [8] | Potency [9] | Potency [10] | Potency [12] | Potency [13] | Potency [14]

CN(C)CC/C=C1\c2ccccc2COc2ccccc21
active: Potency [12] 21.1 µM
inactive: Potency [1] | Potency [2] | Potency [3] | Potency [4] | outcome [5] | Potency [6] | Potency [7] | Potency [8] | Potency [10] | Potency [13] | outcome [17]

— PubChem BioAssay (Tox21)
